# Shown are actives, neighbours in structure and some others; about 1.1% of the full set was active somewhere.
# BioA inh: blocks M. tuberculosis BioA enzyme activity; inhibition, % at 9.99 µM; 0.096% of 360,000 active; purified M. tuberculosis BioA enzyme, plate reader; AID 602481; in the data active = inhibition above about 40%; inconclusive = no clear call, values can overlap the other calls
# PrP UTR inh: suppresses PrP 5' UTR mRNA reporter expression | cell-based PrP 5' UTR mRNA reporter, plate reader | 0.35% of 340,000 active | inhibition, % (test concentration not listed); in the data active = inhibition above about 52%; also: 0 = median of the neutral control wells
# PfHsp40 yeast: rescue of PfHsp40-mediated yeast toxicity. S. cerevisiae expressing PfHsp40, growth rescue, ATP luminescence. 0.68% of 340,000 active. AID 504582. growth rescue, % at 12.5 µM; in the data active = growth rescue above about 28%, passing the limit was not always enough; inconclusive = no clear call, values can overlap the other calls;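 also: yeast W303a lacking pdr1 and pdr3 grown in galactose medium; growth measured after three days at 30 °C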
# FadD28 binding: M. tuberculosis FadD28 bisubstrate binding inhibition | FadD28 bisubstrate probe binding, fluorescence polarization | inhibition, % at 12.5 µM | 0.22% of 360,000 active | AID 588549; in the data active = inhibition above about 8.5%, passing the limit was not always enough; inconclusive = no clear call, values can overlap the other calls
# TcdB inh: blocks C. difficile toxin B glycohydrolase activity; P18177; TcdB glycohydrolase enzymatic assay, plate reader; inhibition, % at 9.99 µM; 0.24% of 350,000 active; in the data active = inhibition above about 10%
# Numbers without * were called inactive; ? = inconclusive; . = not tested or not shown.
SMILES,BioA inh,PrP UTR inh,PfHsp40 yeast,FadD28 binding,TcdB inh
Cc1ccc(NNC(=O)c2ccno2)cc1Cl,-1,-10,?,-1,73*
C[C@@H]1CCCCO[C@@H](CN(C)Cc2ccccc2)[C@H](C)CN([C@H](C)CO)C(=O)c2cc(NC(=O)Nc3ccc(C(F)(F)F)cc3)ccc2O1,-3,.,.,.,1
C[C@H]1CN([C@@H](C)CO)C(=O)c2cc(C#CC3CC3)cnc2O[C@H]1CN(C)C(=O)c1ccccc1,-1,.,.,.,1
CCCc1sc(N/N=C/c2ccccn2)nc1-c1ccc(F)cc1,-1,20,38*,-3,.
N/C(=N\OC(=O)c1ccc2ccccc2c1)c1ccccc1Cl,1,-79,87*,-6,1
Cc1ccc(C(=O)CC(=O)c2cccc(F)c2)c(O)c1,1,-14,396*,-2,.
O=C(/C=C/c1ccc(F)cc1)NC(=S)Nc1ccccc1,0,-9,1,.,1
COCCNC(=S)N1CCC(C(=O)c2ccc(C)cc2)CC1,4,-18,48*,-1,3
O=C(C[n+]1cc(Br)cc2ccccc21)c1ccccc1,3,-10,49*,-4,2
CC(Oc1ccc(Cl)cc1Cl)C(=O)Nc1ccc(O)cc1 (centres undefined),.,-14,1,-3,14*
C[C@H]1CCCCO[C@@H](CN(C)Cc2ccccc2)[C@@H](C)CN([C@@H](C)CO)C(=O)c2cc(NC(=O)C3CCCCC3)ccc2O1,0,.,.,.,0
Cc1ncoc1C(=O)N1CCCC(C(=O)c2ccc(-c3ccccc3)c(F)c2)C1 (centres undefined),13,-5,183*,-3,0
COc1cc(/C=C2/C(=O)NN(c3ccc(F)cc3)C2=O)cc(Cl)c1O,-1,-7,0,2,0
O=C(NNc1ccc([N+](=O)[O-])cc1)c1ccccc1F,.,-27,32*,-1,0
O=C(Nc1cc(S(=O)(=O)N2CCOCC2)ccc1N1CCOCC1)c1ccccc1Cl,1,-28,0,0,14*
O=C(Nc1ccc(O)cc1C(=O)O)c1ccc2c(c1)C(=O)N(Cc1ccco1)C2=O,0,-29,1,3,.
Cc1ccc(NC(=S)N/N=C/c2ccc([N+](=O)[O-])s2)cc1,1,-1,211*,1,-1
Cc1[nH]c2ccccc2c1/C=N/NC(=O)c1cccc(S(=O)(=O)Nc2ccccc2Cl)c1,-1,10,1,-1,.
COc1cccc(OCc2cc(C(=O)N3CCN(C)C(c4ccccc4)C3)no2)c1 (centres undefined),0,-27,149*,0,.
O=C(CN1CCOCC1)NCC[C@H]1CC[C@@H](NS(=O)(=O)c2ccc(F)cc2)[C@@H](CO)O1,-1,.,.,.,-1
CN1CCN(C(=O)C[C@H]2C=C[C@@H](NC(=O)c3ccc4c(c3)OCO4)[C@H](CO)O2)CC1,-2,.,.,.,-1
COCC(=O)N1[C@@H](C#N)[C@@H](c2ccccc2-c2ccc(C)cc2)[C@@H]1CO,.,.,.,.,2
CC(C)=CCc1c(O)cc2c(=O)c3ccc(O)cc3oc2c1O,1,-24,147*,-6,1
CC(C)(C)n1nc(-c2ccc(Cl)cc2)c2c(N)ncnc21,.,26,311*,-2,.
O=C(O)c1cc(N=Nc2c(O)ccc3ccccc23)cc(C(=O)O)c1,.,-46,-1,13*,1
SMILES,BioA inh,PrP UTR inh,PfHsp40 yeast,FadD28 binding,TcdB inh
O=C(C1CC1)N1CC(=O)N2[C@H](CO)[C@H](c3ccc(Br)cc3)[C@@H]2C1,.,.,.,.,0
CCCCCCCCCCSc1n[nH]c(N)n1,-1,-23,303*,1,-9
CCCNc1nc(-c2cc(C(=O)Nc3ccccc3)on2)cc(C(C)C)n1,-1,-24,365*,-13,1
N#Cc1cccc(-c2ccc3c(c2)[C@H]2[C@H](CCN2S(=O)(=O)c2ccccc2F)[C@H](CO)N3)c1,-1,.,.,.,1
C[n+]1c(/C=C/c2ccc(O)cc2)ccc2ccccc21,3,-28,1,0,2
CCCc1ccc(Oc2cn[nH]c2-c2ccc(O)c(C)c2O)cc1,-1,-8,83*,-4,.
CCCNC(=O)Nc1ccc2c(c1)C(=O)N(C)[C@@H]1CC[C@H](CC(=O)NCC3CCCCC3)O[C@@H]1CO2,0,.,.,.,0
Oc1ccc(-c2cn3ccccc3n2)cc1,.,-93,0,1,41*
CC(=O)Nc1ccc2c(c1)C(=O)N(C)[C@@H]1CC[C@H](CC(=O)NCC3CC3)O[C@@H]1CO2,-2,.,.,.,0
CCc1ccc(NC(=S)N(Cc2ccc(Cl)cc2)Cc2ccc(C(=O)O)cc2)cc1,.,-12,10,17*,3
N#C[C@@H]1[C@@H](c2ccc(-c3ccccc3F)cc2)[C@H](CO)N1C(=O)C1CCOCC1,-2,.,.,.,-1
Cc1ccc(S(=O)(=O)N[C@H]2C=C[C@@H](CC(=O)N3CCN(c4ccccc4)CC3)O[C@H]2CO)cc1,-4,.,.,.,-1
O=c1onc(-c2ccc(Cl)cc2)n1Cc1ccc(F)cc1,2,-22,1,-4,2
C/C=C/c1ccc([C@@H]2[C@H](CN(C)S(C)(=O)=O)N[C@@H]2CO)cc1,.,.,.,.,0
Cc1cc(C(=O)CN2C(=O)c3ccccc3S2(=O)=O)c(C)n1-c1ccccc1,-4,57,0,-2,.
CN(C)c1ccc(C=c2c3ccccc3n3c2cc(-c2ccccc2)[n+]3C)cc1,.,-17,7,-2,4
CCOc1ccc(/C=C2\SC(=S)N(NS(=O)(=O)c3ccccc3)C2=O)cc1OC,.,-6,60*,5,2
C[C@H]1CN([C@@H](C)CO)S(=O)(=O)c2ccc(C#CCN(C)C)cc2O[C@@H]1CN(C)C(=O)C1CCC1,2,.,.,.,0
CC1(C)CC(=O)C(C=Nc2ccc(O)cc2)=C(O)C1,-2,-14,4,-3,32*
NS(=O)(=O)c1ccc(N=Nc2c(O)ccc3ccccc23)cc1,.,-9,-1,0,1
CCCC#Cc1ccc2c(c1)O[C@@H](CN(C)C)[C@H](C)CN([C@H](C)CO)S2(=O)=O,4,.,.,.,-1
CCOC(=O)N1CCN(S(=O)(=O)c2ccc(C(=O)NNc3nc4cc(C)cc(C)c4s3)cc2)CC1,0,1,323*,3,.
CCCc1ccc(Oc2c(-c3ccc(O)c(C)c3O)n[nH]c2C)cc1,.,-4,3,-1,.
Cc1ccc2c(c1Cl)NC(C(=O)O)C1CC(Sc3ccccc3[N+](=O)[O-])C(Cl)C21 (centres undefined),.,-11,0,-11,.
CCCN1CCCC[C@H]1C(=O)Nc1c(C)cccc1C,-3,-5,43*,-1,1

# Source: PubChem BioAssay (Broad Institute)
